From the supplement of paper PMC8728848
Only a selection was taken, and the strongest signals are over-represented in it overall.

How the values were obtained:
Test in all cases: glycan array binding signal (z-score within array); higher = stronger binding
Conditions in all cases: glycan notation: IUPAC condensed, linker removed
[1] = target: Fuc(a1-2)Gal(b1-3)GlcNAc
In short: (§1)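 The binding signal is a Z-score computed within each array and averaged over linkers. Arrays of the same protein sequence at different concentrations or buffers were also averaged together. Data originate from 3228 arrays in the Consortium for Functional Glycomics database, kept only where the protein sequence was available.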

[2] = target: Fuc(a1-2)Gal(b1-3)GlcNAc(b1-3)Gal(b1-4)Glc
In short: as §1

[3] = target: Fuc(a1-2)[GalNAc(a1-3)]Gal(b1-4)GlcNAc(b1-3)Gal(b1-4)GlcNAc
In short: as §1

[4] = target: Fuc(a1-3)GlcNAc
In short: as §1

[5] = target: Fuc(a1-3)[Gal3S(b1-4)]GlcNAc6S
In short: as §1

[6] = target: Fuc(b1-3)GlcNAc
In short: as §1

[7] = target: Gal(b1-3)[Fuc(a1-4)]GlcNAc(b1-3)Gal(b1-3)[Fuc(a1-4)]GlcNAc
In short: as §1

[8] = target: Gal(b1-3)[Fuc(a1-4)]GlcNAc(b1-3)Gal(b1-4)[Fuc(a1-3)]GlcNAc
In short: as §1

[9] = target: Gal(b1-4)GlcNAc(b1-2)Man(a1-6)[GlcNAc(b1-2)Man(a1-3)]Man(b1-4)GlcNAc(b1-4)GlcNAc
In short: as §1

[10] = target: Gal3S(b1-4)[Fuc(a1-3)]Glc6S
In short: as §1

[11] = target: Gal3S4S(b1-4)GlcNAc
In short: as §1

[12] = target: Gal3S6S(b1-4)GlcNAc6S
In short: as §1

[13] = target: Gal4S(b1-4)GlcNAc
In short: as §1

[14] = target: GlcNAc(a1-4)Gal(b1-4)GlcNAc(b1-3)Gal(b1-4)Glc
In short: as §1

[15] = target: GlcNAc(a1-4)Gal(b1-4)GlcNAc(b1-3)Gal(b1-4)[Fuc(a1-3)]GlcNAc(b1-3)Gal(b1-4)[Fuc(a1-3)]GlcNAc
In short: as §1

[16] = target: GlcNAc(b1-2)Man(a1-3)[GlcNAc(b1-2)Man(a1-6)]Man(b1-4)GlcNAc(b1-4)[Fuc(a1-6)]GlcNAc
In short: as §1

[17] = target: GlcNAc(b1-4)GlcNAc(b1-4)GlcNAc(b1-4)GlcNAc(b1-4)GlcNAc(b1-4)GlcNAc
In short: as §1

[18] = target: Kdn(a2-3)Gal(b1-3)GlcNAc
In short: as §1

[19] = target: Man(a1-2)Man(a1-3)[Man(a1-2)Man(a1-6)]Man
In short: as §1

[20] = target: Man(a1-2)Man(a1-3)[Man(a1-2)Man(a1-6)]Man(a1-6)[Man(a1-2)Man(a1-2)Man(a1-3)]Man(b1-4)GlcNAc(b1-4)GlcNAc
In short: as §1

[21] = target: Neu5Ac(a2-3)Gal(b1-3)GalNAc(b1-3)Gal(a1-4)Gal(b1-4)Glc
In short: as §1

[22] = target: Neu5Ac(a2-3)Gal(b1-4)GlcNAc
In short: as §1

[23] = target: Neu5Ac(a2-3)Gal(b1-4)[Fuc(a1-3)]GlcNAc(b1-6)[Gal(b1-3)]GalNAc
In short: as §1

[24] = target: Neu5Ac(a2-3)[GalNAc(b1-4)]Gal(b1-4)Glc
In short: as §1

[25] = target: Neu5Ac(a2-3)[GalNAc(b1-4)]Gal(b1-4)GlcNAc(b1-3)GalNAc
In short: as §1

[26] = target: Neu5Ac(b2-6)GalNAc
In short: as §1

B1: MIC2 (Toxoplasma gondii), S8F9G8 (protein)
chain: MRLQREAVFGLMFACGMWMWPSEVAGGGWSIVDALRKRYDTSRGGDANGVDTSGVEDVIQSESAIGAAEGCTNQLDICFLIDSSGSIGIQNFRLVKQFLHTFLMVLPIGPEEVNNAVVTYSTDVHLQWDLQSPNAVDKQLAAHAVLDMPYKKGSTNTSDGLKACKQILFTGSRPGREHVPKLVIGMTDGESDSDFRTVRAAKEIRELGGIVTVLAVGHYVKHSECRSMCGCSGTSDDDSPCPLYLRADWGQLATAIKPMLKEVCKTLPQDAICSDWSAWSPCSVSCGDGSQIRTRTEVSAPQPGTPTCPDCPAPMGRTCVEQGGLEEIRECSAGVCAVDAGCGVWGEWSAWSASCGNATRKRERTRYNDPPPQGAGRRCENQDPPVLQEQTEEATLAPCITIPPTPPEWAAWSDCTVTCGGGNRHRVRNALPPGLGSQNGESDESLVSKLWPGTDLRQEEACNTSPCPINATCGQFEEWSTCSVSCGGGLKTRSRNPWNEDQQHGGLSCEQQHPGGRTETITCNPQACPVDERPGEWAEWGECSVTCGDGVRERRRGKSLVEAKFGGRTIDQQNEALPEDLKIKNVEYEPCSYPACGASCTYVWSDWNKCVCPMGYQARHAAVKFDYRNKPCDLPTFETKACSCGETNPVPSEGTTPGAPGATGPEQPNQRPLPEGSDENETPTNEEGEQSKKESGSGIAGAIAGGVIGGLILLGAAGGASYHYYLSSSVGSPSAEIEYEADDGATKVVMEEEKETLVPVDDDSDMWME
For B1, which “glycan array binding signal (z-score)” value [1] is on record?
Its value is -0.642.

What about the “glycan array binding signal (z-score)” value [2] of the same binder?
Its value is -0.779.

And the “glycan array binding signal (z-score)” value [3]?
The value was -0.814.

What about the “glycan array binding signal (z-score)” value [4] of the same binder?
The value was -0.671.

And the “glycan array binding signal (z-score)” value [5]?
The value was 3.68.

And the “glycan array binding signal (z-score)” value [6]?
Its value is 0.622.

What about the “glycan array binding signal (z-score)” value [7] of the same binder?
Its value is -0.718.

What about the “glycan array binding signal (z-score)” value [8] of the same binder?
The value was 0.177.

And the “glycan array binding signal (z-score)” value [9]?
Its value is -0.816.

What about the “glycan array binding signal (z-score)” value [10] of the same binder?
Its value is 4.19.

What about the “glycan array binding signal (z-score)” value [11] of the same binder?
The value was 3.35.

And the “glycan array binding signal (z-score)” value [12]?
Its value is 3.06.

What about the “glycan array binding signal (z-score)” value [13] of the same binder?
The value was -0.874.

What about the “glycan array binding signal (z-score)” value [14] of the same binder?
The value was -0.113.

And the “glycan array binding signal (z-score)” value [15]?
The value was 3.35.

And the “glycan array binding signal (z-score)” value [16]?
Its value is 4.

And the “glycan array binding signal (z-score)” value [17]?
Its value is 0.267.

What about the “glycan array binding signal (z-score)” value [18] of the same binder?
Its value is -0.014.

And the “glycan array binding signal (z-score)” value [19]?
The value was -0.278.

What about the “glycan array binding signal (z-score)” value [20] of the same binder?
The value was 0.876.

And the “glycan array binding signal (z-score)” value [21]?
The value was 0.008.

And the “glycan array binding signal (z-score)” value [22]?
Its value is 0.221.

What about the “glycan array binding signal (z-score)” value [23] of the same binder?
The value was 3.24.

What about the “glycan array binding signal (z-score)” value [24] of the same binder?
The value was 0.279.

What about the “glycan array binding signal (z-score)” value [25] of the same binder?
The value was 1.93.

And the “glycan array binding signal (z-score)” value [26]?
Its value is -0.725.
